Assay outcomes: PubChem BioAssay, The Scripps Research Institute Molecular Screening Center
M1 antag: human M1 muscarinic receptor antagonists, primary screen, CHO-K1 cells, Fluo-8 calcium fluorescence, 1536-well | Muscarinic acetylcholine receptor M1 (Homo sapiens), P11229 | CHO-K1 hM1, ACh EC80 antagonist | inhibition, % at 3 µM | 1.3% of 360,000 active;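 active = percent inhibition above its own plate's cutoff, namely the mean of that plate's compound wells plus 3 SD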;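 also: peak over basal fluorescence ratio during 140 s after agonist addition; 0% = ACh EC80 plus DMSO and 100% = DMSO alone without agonist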
Target sequence (P11229 whole entry, looked up): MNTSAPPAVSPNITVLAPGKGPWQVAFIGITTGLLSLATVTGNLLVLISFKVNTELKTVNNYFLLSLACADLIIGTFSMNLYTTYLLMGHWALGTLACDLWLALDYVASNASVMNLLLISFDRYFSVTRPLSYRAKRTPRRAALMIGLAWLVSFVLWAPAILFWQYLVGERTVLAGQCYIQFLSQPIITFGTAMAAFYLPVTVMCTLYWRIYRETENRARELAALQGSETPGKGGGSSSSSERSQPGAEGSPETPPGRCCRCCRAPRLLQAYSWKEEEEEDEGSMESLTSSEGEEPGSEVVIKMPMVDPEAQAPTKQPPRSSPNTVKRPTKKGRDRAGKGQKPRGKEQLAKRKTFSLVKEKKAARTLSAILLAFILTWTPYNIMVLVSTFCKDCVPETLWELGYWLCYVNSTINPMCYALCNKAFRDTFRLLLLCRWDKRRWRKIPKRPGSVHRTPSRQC
CHO-K1 Ca antag: M1 antagonist counterscreen hit in parental CHO-K1 cells; 0.6% of 360,000 active; inhibition, % at 3 µM; ATP-induced calcium, Fluo-8 fluorescence;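 active = inhibition above a per-plate cutoff, the plate's mean sample inhibition plus 3 SD, cut at about 24% in these data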;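 also: 0% = DMSO plus EC80 ATP and 100% = DMSO alone without ATP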
M1 ag parental: counter-screen for M1 agonists: effect in parental CHO-K1 cells. activation, % at 3 µM. 0.48% of 360,000 active. Fluo-8 calcium fluorescence; scaled to maximal ATP response, vehicle zero; in the data active = activation above about 15%;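 also: untransfected CHO-K1 host cells lacking M1 receptor as counterscreen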
CHO-K1 Ca PAM: nonselective calcium activators in parental CHO-K1 cells, primary screen, counter-screen for M1 PAM project, cell-based, Fluo-8 calcium fluorescence, full deck, 1536-well; ATP EC20; 0% at ATP EC20, 100% at ATP max; activation, % at 3 µM; 0.02% of 360,000 active;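 active = activation above the run cutoff, the mean activation of all test compounds plus 3 SD, cut at about 40% in these data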;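 also: peak over basal fluorescence ratio in a 140 s read after ATP addition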
M1 PAM: human M1 muscarinic receptor positive allosteric modulators, primary screen, CHO-K1 cells, Fluo-8 calcium fluorescence, 1536-well | Muscarinic acetylcholine receptor M1 (Homo sapiens), P11229 | CHO-K1 hM1, ACh EC20; 0% = ACh EC20, 100% = maximal ACh | activation, % at 3 µM | 0.088% of 360,000 active; in the data active = activation above about 19%, passing the limit was not always enough
CHRM1 agonist: human M1 muscarinic receptor agonists, primary screen, Fluo-8 calcium fluorescence, CHO-K1 cells, HTS; CHO-K1 hM1, agonist mode; 0% DMSO, 100% acetylcholine EC100; activation, % at 3 µM; 0.33% of 360,000 active; AID 588814, 2011;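 active = activation above the run's mean compound activation plus 3 SD, cut at about 16% in these data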;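 also: peak over basal fluorescence ratio within a 140 s kinetic read after compound addition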
* hit, by the source's call. The list is not random: actives were taken first. Their share in the collection is about 2.3%.

SMILES | M1 antag | CHO-K1 Ca antag | M1 ag parental | CHO-K1 Ca PAM | M1 PAM | CHRM1 agonist
COc1ccccc1NCC(=O)N/N=C/C=C/c1ccccc1 | 10.8 | 23.9* | -0.5 | -15.5 | -10.2 | -3.2
Cc1ccc(Cc2c(C)nc3nc(SCC(=O)NCCCN4CCCCC4)nn3c2C)cc1 | 26.4* | -6.2 | 1.5 | 15.4 | -25.1 | -11.3
CCOC(=O)C1CCN(C(=O)COC(=O)/C=C/c2cccc(OC)c2OC)CC1 | -8.8 | -22.4 | 1.0 | 23.9 | 14.1 | 19.4*
CCOC(=O)c1ccc(NC(=O)C(=O)NCC2(c3ccc(OC)cc3)CCOCC2)cc1 | -7.6 | -7.1 | 2.3 | 0.4 | 4.2 | -1.6
CCC(C)C(CO)NCCCn1cnc2c(SC)ncnc21 (centres undefined) | -4.0 | -13.1 | 1.2 | 21.5 | 2.2 | -10.5
COc1cccc2c(=O)n(CC(=O)Nc3ccccc3)ccc12 | 0.0 | 9.5 | -0.6 | 13.8 | 2.2 | -3.0
CCn1c(SCC(=O)Nc2cccc(C)c2)nc2c(c1=O)SC(C)C2 (centres undefined) | -2.2 | 34.7* | 0.9 | -3.0 | -0.1 | -3.7
O=c1c2ccc(F)cc2sn1-c1ccccc1 | -12.4 | -1.7 | 10.9 | 3.8 | -1.1 | 16.4*
Nc1nonc1-n1nnc(C(=O)N/N=C/c2ccc(F)cc2)c1-c1ccc2c(c1)OCO2 | -7.9 | -18.9 | 0.8 | 4.2 | 3.8 | 2.0
O=C1NC2(c3ccccc3)NC(=O)NC2(c2ccccc2)N1 (centres undefined) | -5.7 | 3.8 | 1.2 | 24.6 | 2.2 | -4.0
N#C/C(=N\Nc1ccc(Cl)cc1)C(=O)c1ccccc1 | 14.7 | 31.5* | 6.8 | -2.6 | -2.3 | 6.6
CC(C)CN(C(=O)CCCOc1ccc(Cl)cc1Cl)c1c(N)n(Cc2ccccc2)c(=O)[nH]c1=O | 0.6 | 8.7 | 0.0 | -20.6 | -3.0 | -3.2
Cc1cc(NC(=O)c2ccc(N(C)S(=O)(=O)c3ccccc3)cc2)no1 | 15.2 | -19.1 | 16.9* | -4.9 | -17.8 | -1.1
COc1ccc(C(=O)/C=C2/C(=O)Nc3ccccc32)cc1OC | 33.4* | -8.4 | 2.0 | 2.2 | 23.8 | 18.1*
COc1cc([N+](=O)[O-])cc(/C=C2/SC(=S)N(Cc3ccccc3)C2=O)c1O | 51.2* | 40.3* | 36.8* | -5.7 | -14.0 | 38.1*
C[C@H](NC(=O)c1ccccc1Cl)C(=O)OCc1cn2cc(Cl)ccc2n1 | 14.0 | -1.8 | 0.6 | 4.2 | -1.8 | -6.5
COc1ccc(CNC(=O)c2cnn3c(C(F)F)cc(C)nc23)cc1OC | -7.4 | 25.6* | 3.9 | -4.9 | 5.5 | 4.4
Cc1ccc2c(c1)nnn2C1CCN(S(=O)(=O)c2ccc(C(=O)O)cc2)CC1 | 5.0 | -11.6 | 3.0 | 12.4 | 2.6 | -3.7
CC(C)[C@H](NC(=O)N1CC(=O)Nc2ccccc21)C(=O)N1CCC(C(=O)O)CC1 | 0.9 | -6.0 | 0.3 | -7.7 | 0.6 | -1.1
Cc1ccc(S(=O)(=O)NCCN=Cc2ccc(N(C)C)cc2)cc1 | -5.7 | 0.0 | 0.4 | 0.1 | 7.2 | -4.2
O=C(Nc1nc(-c2ccccc2)cs1)c1ccc2c(=O)n3c(nc2c1)CCCCC3 | 33.3* | 5.0 | 8.5 | 7.8 | -27.1 | -1.2
COc1ccc(C2=NS(=O)(=O)N(C)C(C(=O)NCc3ccccc3)=C2)cc1OC | -12.3 | -9.8 | 4.0 | 23.2 | 0.8 | 3.1
Cc1ccccc1Sc1ccc(N)cn1 | 58.5* | -0.6 | 4.1 | 2.2 | -25.7 | -3.8
O=C1c2ccccc2C(=O)N1CN(C(=O)c1ccccc1)c1ccc(O)cc1 | 5.4 | 12.4 | 22.3* | 5.7 | 7.5 | -3.6
COc1ccc(Cc2nnc(NC(=O)c3ccc(F)cc3)s2)cc1OC | 0.8 | 29.4* | 0.0 | -17.6 | -0.9 | -2.4
